The record followed here is PubChem BioAssay (EPA / NIEHS).

As a reminder, the AC50 is the concentration giving half of the maximal activity seen.

Each structure is given as a SMILES string. Several values for one entry are separate records, joined by “and”; a condition that tells them apart may be missing. Equal values may be shown once. Some structures have more than one record in an assay (separate samples or runs), and their calls can disagree. Activity calls are given as the source filed them. Rule for the calls: active = hit-call score of the fitted dose curve at least 0.9, where 1 is the maximum; inactive = score below 0.9.

This assay can be described thus: APR_HepG2_MicrotubuleCSK_24hr: Apredica 24-hour HepG2 Assay for Microtubule CSK Stabilty (AID 2282909). Particulars: HepG2 microtubule cytoskeleton imaging, actives raise or lower the signal. How it is done: APR_HepG2_24hr is a cell-based, multiplexed-readout assay that uses HepG2, a human liver cell line, with measurements taken at 24 hours after chemical dosing in a 384-well plate.APR_HepG2_MicrotubuleCSK_24hr is one of 10 assay component(s) measured or calculated from the APR_HepG2_24hr assay. It is designed to make measurements of protein conformation, a form of conformation reporter, as detected with fluorescence intensity signals by HCS Fluorescent Imaging technology.Data from the assay component APR_HepG2_MicrotubuleCSK_24hr was analyzed into 1 assay endpoint. This assay endpoint, APR_HepG2_MicrotubuleCSK_24hr, was analyzed with bidirectional fitting relative to DMSO as the negative control and baseline of activity. Using a type of conformation reporter, measures of protein for gain or loss-of-signal activity can be used to understand the signaling at the cellular-level. Furthermore, this assay endpoint can be referred to as a primary readout, because this assay has produced multiple assay endpoints where this one serves a signaling function. To generalize the intended target to other relatable targets, this assay endpoint is annotated to the cell morphology intended target family, where the subfamily is cell conformation.
Cells were treated with dimethyl sulfoxide (DMSO) as a solvent control at a final concentration of 0.5% v/v or with compounds in DMSO with a resulting final DMSO concentration of 0.5% v/v. Compound treatment was done at concentrations of 0.39, 0.78, 1.56, 3.12, 6.24, 12.5, 25, 50, 100, and 200 uM in duplicate on each plate. Cells were treated with compounds for 1, 24, or 72 hr. Carbonyl […] m-chloro-phenylhydrazone (CCCP) and taxol were used as positive controls for mitochondrial function and cytoskeletal stability, respectively; DMSO served as the negative control for this experiment. Cells were fixed by the direct addition of 50 uL formaldehyde in Hank's Balanced Salt Solution (HBSS) to a final concentration of 3.7%. After incubation in the fixation medium for 30 min at room temperature (293-298 K), cells were rinsed twice with HBSS and treated with cell permeabilization buffer (16 uL of 0.5% Triton X-100) for 10 min at room temperature (293-298 K) before labeling. For mitochondrial membrane potential and mitochondrial measurements, pre-fixed cells were incubated with 50 uL of MitoTracker Red CMXRos (Invitrogen) at a concentration of 250 nM for 30 min before fixation. In the remaining cases, post-fixed cells were labeled by incubation with a multiplexed mixture of primary antibodies in HBSS for 60 min at room temperature (293-298 K) to detect immunoreactivity of c-Jun (1:500), phospho-histone H3 (1:100), phospho-histone H2A.x (1:200), p53 (1:400), alpha-tubulin (1:200) and Hoechst 33342 (2 ug/mL). Cells were labeled for multiplexed imaging on two separate plates: a) Hoechst 33342, MitoTracker Red, phospho-histone H3, and alpha-tubulin, and b) Hoechst 33342, phospho-histone H2A.x, and c-Jun. A final rinse with HBSS (50 uL) was performed before analysis. The primary and secondary antibodies for the proteins were phospho-histone H3 (rabbit anti-phospho-histone H3 and FITC-donkey anti-rabbit IgG), phospho-histone H2A.x (mouse anti-phospho-histone H2A.x and FITC-donkey anti-mouse IgG), c-Jun (rabbit anti-phospho-c-Jun and Cy3-donkey anti-rabbit IgG), p53 (sheep anti-p53 and Cy5-donkey anti-sheep IgG), alpha-tubulin (mouse anti-alpha-tubulin and Cy5-donkey anti-mouse IgG). These antibodies are available as the CellCiphr HepG2 assay kit (Millipore).Digital images of each well were captured using a Cellomics ArrayScan VTI (Thermo Scientific Cellomics) (0.8 NA objective, 0.63x optical coupler, and XF-93 filter set) at 20x magnification. The images were acquired using the autofocus feature of the ArrayScan instrument, which entails the following steps. First, the camera focuses on channel 1 (Hoechst 33342), where nuclei are identified. Second, a Z offset of 1 um is used for capturing mitochondria (MitoTracker Red). […]
For `CCOc1cc(Oc2ccc(C(F)(F)F)cc2Cl)ccc1[N+](=O)[O-]`, the call was inactive. Take `O=C(Nc1ccccc1)Nc1ccnc(Cl)c1`: the half-maximal activity concentration (AC50) was 84.5 µM (active).

On to `Cc1c(F)c(F)c(COC(=O)C2C(/C=C(\Cl)C(F)(F)F)C2(C)C)c(F)c1F` (stereo not given), for which the compound was classed as inactive. On to `OC(c1ccc(Cl)cc1)(c1cncnc1)c1ccccc1Cl` (stereo not given), for which the concentration at half-maximal activity (AC50) was 84.9 µM (active).

For `COC(=O)C=C(C)OP(=O)(OC)OC`, the outcome was inactive. Consider `CON(C)C(=O)Nc1ccc(Cl)c(Cl)c1`, for which the compound was classed as inactive. Turning to `Fc1ccc(Oc2ccnc3cc(Cl)cc(Cl)c23)cc1`, the compound was called inactive.

As for `CC(C)Oc1cc(-n2nc(C(C)(C)C)oc2=O)c(Cl)cc1Cl`, the AC50 is 46.4 µM (active).

In the case of `CCCCOC(=O)c1ccccc1C(=O)OCCCC`, the result was inactive.

Turning to `C=CC1(C)OC(=O)N(c2cc(Cl)cc(Cl)c2)C1=O` (stereo not given), the compound was called inactive. With `CC1=C(C(=O)Nc2ccccc2)SCCO1`, the compound was classed as inactive. For `COC(=O)C(C)Oc1ccc(Oc2ccc(Cl)cc2Cl)cc1` (stereo not given), the result was inactive.

With `CNC(=S)S`, the half-maximal activity concentration (AC50) is 74.4 µM (active). Consider `C=CCC1=C(C)C(OC(=O)C2C(C=C(C)C)C2(C)C)CC1=O` (stereo not given), for which the compound was called inactive; the concentration at half-maximal activity (AC50) was 30.6 µM (active) and 29.7 µM (active).

As to `CCNc1nc(Cl)nc(NCC)n1`, the call was inactive.

In the case of `CCCCNC(=O)OCC#CI`, the outcome was inactive and the AC50 is 14.7 µM (active).

On to `CCCC1COC(Cn2cncn2)(c2ccc(Cl)cc2Cl)O1` (stereo not given), for which the call was inactive. Consider `COc1nc(NC(C)C)nc(NC(C)C)n1`, for which the compound was classed as inactive.

Turning to `COC(=O)N(OC)c1ccccc1COc1ccn(-c2ccc(Cl)cc2)n1`, the half-maximal activity concentration (AC50) was 6.07 µM (active).

As to `COP(N)(=O)SC` (stereo not given), the outcome was inactive.

On to `O=C(O)COc1nc(Cl)c(Cl)cc1Cl`, for which the call was inactive.

In the case of `N#Cc1nn(-c2c(Cl)cc(C(F)(F)F)cc2Cl)c(N)c1S(=O)C(F)(F)F` (stereo not given), the AC50 was 87.2 µM (active). Consider `CS/C(C)=N/OC(=O)N(C)SN(C)C(=O)O/N=C(\C)SC`, for which the call was inactive.

Turning to `CCOC(=O)CC(SP(=S)(OC)OC)C(=O)OCC` (stereo not given), the compound was classed as inactive. As to `COc1nc(C)nc(NC(=O)NS(=O)(=O)c2ccccc2Cl)n1`, the result was inactive. Regarding `CN(C)C(=S)SSC(=S)N(C)C`, the AC50 is 17.6 µM (active).

For `Cc1cc(Cl)ccc1OCC(=O)O`, the outcome was inactive. With `CCNc1nc(Cl)nc(NC(C)C)n1`, the call was inactive. As for `CCc1nn(C)c(C(=O)NCc2ccc(C(C)(C)C)cc2)c1Cl`, the half-maximal activity concentration (AC50) is 19.8 µM (active). For `CC(C)(C)c1ccc(CSc2cnn(C(C)(C)C)c(=O)c2Cl)cc1`, the compound was called inactive. As to `CC1COC(Cn2cncn2)(c2ccc(Oc3ccc(Cl)cc3)cc2Cl)O1` (stereo not given), the call was inactive. Consider `CC(Oc1ccc(Cl)cc1Cl)C(=O)O` (stereo not given), for which the result was inactive. As for `N#Cc1cc(Br)c(O)c(Br)c1`, the compound was classed as inactive. Regarding `CCCCNC(=O)n1c(NC(=O)OC)nc2ccccc21`, the outcome was inactive. For `CCCCC(CC)COC(=O)c1ccccc1C(=O)OCC(CC)CCCC` (stereo not given), the outcome was inactive.

In the case of `COC(=O)c1ccccc1C(=O)OC`, the compound was called inactive. On to `C=CCC1=C(C)[C@@H](OC(=O)[C@@H]2[C@@H](C=C(C)C)C2(C)C)CC1=O`, for which the AC50 was 55.9 µM (active).

As to `CC(C)C1(C)N=C(c2nc3ccccc3cc2C(=O)O)NC1=O` (stereo not given), the outcome was inactive.
